The record followed here is PMC7862700, “An all-to-all approach to the identification of sequence-specific readers for epigenetic DNA modifications on cytosine”.

Common to all, as to assay: DAPPL (digital affinity profiling via proximity ligation, sequencing); 10 mM Tris-HCl pH 7.5, 50 mM NaCl, 1 mM DTT, 4% glycerol, room temperature, 30 min; GST-TFs on glutathione beads, 16-mer random dsDNA library, 0.1% formaldehyde crosslink after washing; high values mean tight binding
In one assay the target is T1, FEV (Homo sapiens, UniProt Q99581 1-238).
T1 sequence: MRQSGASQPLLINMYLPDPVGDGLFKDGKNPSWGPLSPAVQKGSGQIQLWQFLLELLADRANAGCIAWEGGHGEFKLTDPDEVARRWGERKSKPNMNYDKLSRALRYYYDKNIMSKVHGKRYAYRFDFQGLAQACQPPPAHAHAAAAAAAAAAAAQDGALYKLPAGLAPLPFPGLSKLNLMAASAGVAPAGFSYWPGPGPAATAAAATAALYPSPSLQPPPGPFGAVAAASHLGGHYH
Conditions: protein: recombinant; tags: N-terminal GST; dsDNA, one strand shown. In short, it runs like this: (§1)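 Sequencing on an Illumina NextSeq500 followed washing, crosslinking with 0.1% formaldehyde, proximity ligation (BsaI/T4 ligase, 1 h, 37 °C) and PCR amplification of pools that had been incubated for 30 min at room temperature with 200 nmole of a random double-stranded 16-mer DNA library in Tris/NaCl/DTT/glycerol buffer. Each pool held DNA-barcoded human transcription factors, expressed in yeast as GST fusions and captured on glutathione beads, plus a tag-only sample. Binding signal is a hexamer's read frequency for a factor divided by its frequency in the tag-only sample.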

Another assay deals with ETV5 (Homo sapiens, UniProt P41161 1-510). The settings on record: protein: recombinant; tags: N-terminal GST; dsDNA, one strand shown. Put shortly:
as §1

The target in a further assay is HSF1 (Homo sapiens, UniProt Q00613 1-529). The settings on record: protein: recombinant; tags: N-terminal GST; chain copies: 3; dsDNA, one strand shown. Put shortly:
as §1

A further assay has as its target T2, SPIC (Homo sapiens, UniProt Q8N5J4 1-248).
T2 sequence: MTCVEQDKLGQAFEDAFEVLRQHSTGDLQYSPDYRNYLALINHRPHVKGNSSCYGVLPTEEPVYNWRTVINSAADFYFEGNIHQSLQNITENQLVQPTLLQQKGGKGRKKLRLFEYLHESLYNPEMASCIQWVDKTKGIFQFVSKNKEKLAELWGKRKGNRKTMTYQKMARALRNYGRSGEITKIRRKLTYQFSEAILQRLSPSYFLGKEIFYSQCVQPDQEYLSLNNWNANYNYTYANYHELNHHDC
The settings on record: protein: recombinant; tags: N-terminal GST; dsDNA, one strand shown. In short, it runs like this: as §1

The target in the next assay is ELF4 (Homo sapiens, UniProt Q99607 1-663). Conditions: protein: recombinant; tags: N-terminal GST; dsDNA, one strand shown. Put shortly: as §1
ELF4, sequence (Q99607 whole entry): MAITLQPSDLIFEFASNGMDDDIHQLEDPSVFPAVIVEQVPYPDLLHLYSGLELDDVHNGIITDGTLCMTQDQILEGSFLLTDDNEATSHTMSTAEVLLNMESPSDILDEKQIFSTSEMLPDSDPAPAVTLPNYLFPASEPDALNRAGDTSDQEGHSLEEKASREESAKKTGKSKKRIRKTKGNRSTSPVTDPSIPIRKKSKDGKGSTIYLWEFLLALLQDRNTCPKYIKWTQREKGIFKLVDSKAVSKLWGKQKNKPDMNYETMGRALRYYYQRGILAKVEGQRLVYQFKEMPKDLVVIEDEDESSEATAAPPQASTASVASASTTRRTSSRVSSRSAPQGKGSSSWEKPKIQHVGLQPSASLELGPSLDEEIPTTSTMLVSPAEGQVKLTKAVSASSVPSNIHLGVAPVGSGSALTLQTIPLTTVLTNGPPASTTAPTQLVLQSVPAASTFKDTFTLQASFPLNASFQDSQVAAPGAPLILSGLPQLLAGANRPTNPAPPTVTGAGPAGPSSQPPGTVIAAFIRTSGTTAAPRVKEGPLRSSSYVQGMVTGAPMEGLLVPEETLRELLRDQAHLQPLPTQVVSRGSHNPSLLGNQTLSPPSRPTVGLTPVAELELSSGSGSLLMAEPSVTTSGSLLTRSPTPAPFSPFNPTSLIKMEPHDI
The next assay addresses T3, ELK4 (Homo sapiens, UniProt P28324-2 1-405).
T3 sequence: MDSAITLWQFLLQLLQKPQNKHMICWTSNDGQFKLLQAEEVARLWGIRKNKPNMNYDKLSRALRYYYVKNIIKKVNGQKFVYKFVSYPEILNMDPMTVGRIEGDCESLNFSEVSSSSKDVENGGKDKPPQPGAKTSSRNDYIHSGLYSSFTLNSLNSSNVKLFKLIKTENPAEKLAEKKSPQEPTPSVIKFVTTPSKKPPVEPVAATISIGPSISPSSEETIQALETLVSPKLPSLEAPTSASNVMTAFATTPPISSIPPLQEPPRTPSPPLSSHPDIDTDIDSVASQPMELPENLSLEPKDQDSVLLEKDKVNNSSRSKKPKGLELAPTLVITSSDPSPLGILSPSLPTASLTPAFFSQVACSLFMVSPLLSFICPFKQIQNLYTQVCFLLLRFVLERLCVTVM
Conditions: protein: recombinant; tags: N-terminal GST; dsDNA, one strand shown. Put shortly:
as §1

Another assay concerns the target T4, ETV2 (Homo sapiens, UniProt O00321 1-342).
T4 sequence: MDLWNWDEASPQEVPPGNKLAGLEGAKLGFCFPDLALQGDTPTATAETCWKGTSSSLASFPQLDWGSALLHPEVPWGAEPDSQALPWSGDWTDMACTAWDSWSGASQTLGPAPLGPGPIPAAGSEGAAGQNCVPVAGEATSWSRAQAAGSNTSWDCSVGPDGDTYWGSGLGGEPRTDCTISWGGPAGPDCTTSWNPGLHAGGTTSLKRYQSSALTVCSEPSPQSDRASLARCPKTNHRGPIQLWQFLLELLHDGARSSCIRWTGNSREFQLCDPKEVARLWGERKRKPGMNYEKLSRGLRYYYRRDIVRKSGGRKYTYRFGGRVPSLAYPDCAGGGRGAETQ
Conditions: protein: recombinant; tags: N-terminal GST; dsDNA, one strand shown. In short, it runs like this: as §1

The target of the next assay is T5, ELF3 (Homo sapiens, UniProt P78545 1-371).
T5 sequence: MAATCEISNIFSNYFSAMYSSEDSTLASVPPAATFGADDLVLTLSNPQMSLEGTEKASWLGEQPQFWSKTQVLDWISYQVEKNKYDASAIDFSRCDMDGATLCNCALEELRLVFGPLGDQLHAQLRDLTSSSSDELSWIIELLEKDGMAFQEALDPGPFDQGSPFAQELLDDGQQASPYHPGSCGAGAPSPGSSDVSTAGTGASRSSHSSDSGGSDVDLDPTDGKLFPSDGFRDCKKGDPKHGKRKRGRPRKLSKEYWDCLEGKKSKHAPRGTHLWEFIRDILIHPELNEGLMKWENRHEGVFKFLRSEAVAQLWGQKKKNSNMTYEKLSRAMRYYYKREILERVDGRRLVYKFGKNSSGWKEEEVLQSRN
Conditions: protein: recombinant; tags: N-terminal GST; dsDNA, one strand shown. In short, it runs like this: as §1

A further assay has as its target CRX (Homo sapiens, UniProt O43186 1-299). Conditions: protein: recombinant; tags: N-terminal GST; dsDNA, one strand shown. In short, it runs like this: as §1
Another assay deals with ETV1 (Homo sapiens, UniProt P50549 1-477). Conditions: protein: recombinant; tags: N-terminal GST; dsDNA, one strand shown. In short, it runs like this: as §1
ETV1, sequence (P50549 whole entry): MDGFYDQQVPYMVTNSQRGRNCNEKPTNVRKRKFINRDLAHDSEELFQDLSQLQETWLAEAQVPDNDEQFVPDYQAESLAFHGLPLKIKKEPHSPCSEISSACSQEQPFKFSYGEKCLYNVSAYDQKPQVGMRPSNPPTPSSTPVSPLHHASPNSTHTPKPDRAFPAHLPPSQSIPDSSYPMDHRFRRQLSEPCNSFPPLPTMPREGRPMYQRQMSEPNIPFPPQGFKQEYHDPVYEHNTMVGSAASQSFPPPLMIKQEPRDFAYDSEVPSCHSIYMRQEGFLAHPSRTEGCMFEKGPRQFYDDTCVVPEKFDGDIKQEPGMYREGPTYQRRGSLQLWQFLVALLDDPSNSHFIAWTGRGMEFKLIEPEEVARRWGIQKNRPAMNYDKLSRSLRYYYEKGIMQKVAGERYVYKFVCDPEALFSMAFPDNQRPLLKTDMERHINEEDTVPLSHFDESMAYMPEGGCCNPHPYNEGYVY
The next assay has as its target T6, ERF (Homo sapiens, UniProt P50548 1-548).
T6 sequence: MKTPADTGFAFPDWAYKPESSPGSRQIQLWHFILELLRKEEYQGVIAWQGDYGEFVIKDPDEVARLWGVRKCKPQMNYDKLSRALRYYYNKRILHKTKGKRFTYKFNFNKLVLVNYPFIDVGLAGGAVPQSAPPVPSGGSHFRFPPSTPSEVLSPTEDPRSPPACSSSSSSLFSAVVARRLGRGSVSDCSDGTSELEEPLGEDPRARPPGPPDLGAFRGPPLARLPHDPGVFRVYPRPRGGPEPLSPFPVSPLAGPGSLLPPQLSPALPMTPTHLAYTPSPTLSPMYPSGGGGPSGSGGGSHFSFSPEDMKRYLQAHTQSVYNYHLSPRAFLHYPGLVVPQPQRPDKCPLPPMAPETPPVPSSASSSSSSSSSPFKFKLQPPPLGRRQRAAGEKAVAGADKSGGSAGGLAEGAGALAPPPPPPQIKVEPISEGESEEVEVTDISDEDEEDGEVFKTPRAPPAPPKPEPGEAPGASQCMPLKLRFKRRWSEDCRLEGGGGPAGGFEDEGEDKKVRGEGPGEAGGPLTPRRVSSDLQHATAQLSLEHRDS
The settings on record: protein: recombinant; tags: N-terminal GST; dsDNA, one strand shown. In short, it runs like this:
as §1

In another assay the target is T7, ETV3L (Homo sapiens, UniProt Q6ZN32 1-361).
T7 sequence: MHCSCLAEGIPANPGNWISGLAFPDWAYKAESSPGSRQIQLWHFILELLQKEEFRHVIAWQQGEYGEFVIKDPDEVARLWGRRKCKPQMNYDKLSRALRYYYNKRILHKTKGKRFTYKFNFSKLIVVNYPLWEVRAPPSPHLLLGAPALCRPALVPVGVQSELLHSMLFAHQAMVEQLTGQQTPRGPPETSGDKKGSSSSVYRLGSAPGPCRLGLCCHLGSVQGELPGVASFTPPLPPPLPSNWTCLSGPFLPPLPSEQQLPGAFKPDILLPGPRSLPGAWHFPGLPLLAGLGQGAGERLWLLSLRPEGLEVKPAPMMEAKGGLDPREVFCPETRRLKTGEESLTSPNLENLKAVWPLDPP
The settings on record: protein: recombinant; tags: N-terminal GST; dsDNA, one strand shown. In short, it runs like this: as §1

In a further assay the target is T8, ETS2 (Homo sapiens, UniProt P15036 1-469).
T8 sequence: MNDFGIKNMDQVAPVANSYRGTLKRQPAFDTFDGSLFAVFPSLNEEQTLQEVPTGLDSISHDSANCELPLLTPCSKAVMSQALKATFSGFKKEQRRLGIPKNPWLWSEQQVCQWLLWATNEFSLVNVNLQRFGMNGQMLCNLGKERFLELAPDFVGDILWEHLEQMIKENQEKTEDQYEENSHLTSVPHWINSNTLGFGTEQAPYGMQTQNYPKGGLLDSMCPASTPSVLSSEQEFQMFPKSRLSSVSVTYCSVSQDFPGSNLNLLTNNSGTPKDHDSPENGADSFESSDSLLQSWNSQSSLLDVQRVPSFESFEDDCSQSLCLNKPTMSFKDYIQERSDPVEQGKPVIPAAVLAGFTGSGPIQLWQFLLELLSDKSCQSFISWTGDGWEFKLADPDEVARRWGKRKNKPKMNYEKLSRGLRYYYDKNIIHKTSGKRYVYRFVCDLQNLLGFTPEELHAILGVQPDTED
Conditions: protein: recombinant; tags: N-terminal GST; dsDNA, one strand shown. In short, it runs like this:
as §1

Another assay has as its target T9, SPDEF (Homo sapiens, UniProt O95238 1-335).
T9 sequence: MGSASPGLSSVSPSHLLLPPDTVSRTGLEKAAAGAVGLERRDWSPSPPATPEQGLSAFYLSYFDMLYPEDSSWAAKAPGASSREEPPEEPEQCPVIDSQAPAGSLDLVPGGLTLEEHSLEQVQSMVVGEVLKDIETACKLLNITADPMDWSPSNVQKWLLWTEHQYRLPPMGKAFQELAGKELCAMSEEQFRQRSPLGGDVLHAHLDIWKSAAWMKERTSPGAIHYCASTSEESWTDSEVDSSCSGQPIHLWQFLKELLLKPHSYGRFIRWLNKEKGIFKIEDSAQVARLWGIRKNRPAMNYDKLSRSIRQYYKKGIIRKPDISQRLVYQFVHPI
The settings on record: protein: recombinant; tags: N-terminal GST; dsDNA, one strand shown. Put shortly:
as §1

The target of the next assay is T10, ETV7 (Homo sapiens, UniProt Q9Y603 1-341).
T10 sequence: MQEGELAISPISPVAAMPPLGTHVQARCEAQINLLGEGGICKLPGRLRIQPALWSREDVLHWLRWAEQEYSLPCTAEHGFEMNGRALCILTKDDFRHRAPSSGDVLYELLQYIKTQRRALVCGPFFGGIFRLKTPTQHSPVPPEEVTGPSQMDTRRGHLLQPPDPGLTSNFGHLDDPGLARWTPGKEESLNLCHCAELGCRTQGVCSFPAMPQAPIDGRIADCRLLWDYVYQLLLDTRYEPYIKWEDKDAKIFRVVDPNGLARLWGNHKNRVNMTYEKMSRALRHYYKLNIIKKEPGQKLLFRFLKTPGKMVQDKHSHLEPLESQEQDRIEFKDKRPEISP
The settings on record: protein: recombinant; tags: N-terminal GST; dsDNA, one strand shown. In short, it runs like this:
as §1

The target in another assay is T11, ELF5 (Homo sapiens, UniProt Q9UKW6-2 1-255).
T11 sequence: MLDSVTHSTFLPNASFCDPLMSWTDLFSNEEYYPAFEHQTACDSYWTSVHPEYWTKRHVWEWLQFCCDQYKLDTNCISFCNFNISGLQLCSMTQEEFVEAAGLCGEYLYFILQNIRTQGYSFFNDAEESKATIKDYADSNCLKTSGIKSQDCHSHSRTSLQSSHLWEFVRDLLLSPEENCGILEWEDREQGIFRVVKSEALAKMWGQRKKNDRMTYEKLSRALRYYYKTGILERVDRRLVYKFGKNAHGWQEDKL
Conditions: protein: recombinant; tags: N-terminal GST; dsDNA, one strand shown. Put shortly:
as §1

The target in the next assay is T12, ETV3 (Homo sapiens, UniProt P41162-2 1-143).
T12 sequence: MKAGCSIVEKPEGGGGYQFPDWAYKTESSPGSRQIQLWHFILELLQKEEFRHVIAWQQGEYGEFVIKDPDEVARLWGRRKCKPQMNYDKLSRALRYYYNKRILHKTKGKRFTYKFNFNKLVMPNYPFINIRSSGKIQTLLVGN
Conditions: protein: recombinant; tags: N-terminal GST; dsDNA, one strand shown. In short, it runs like this:
as §1

A further assay deals with ETV6 (Homo sapiens, UniProt P41212 1-452). The settings on record: protein: recombinant; tags: N-terminal GST; dsDNA, one strand shown. In short, it runs like this: as §1
ETV6, sequence (P41212 whole entry): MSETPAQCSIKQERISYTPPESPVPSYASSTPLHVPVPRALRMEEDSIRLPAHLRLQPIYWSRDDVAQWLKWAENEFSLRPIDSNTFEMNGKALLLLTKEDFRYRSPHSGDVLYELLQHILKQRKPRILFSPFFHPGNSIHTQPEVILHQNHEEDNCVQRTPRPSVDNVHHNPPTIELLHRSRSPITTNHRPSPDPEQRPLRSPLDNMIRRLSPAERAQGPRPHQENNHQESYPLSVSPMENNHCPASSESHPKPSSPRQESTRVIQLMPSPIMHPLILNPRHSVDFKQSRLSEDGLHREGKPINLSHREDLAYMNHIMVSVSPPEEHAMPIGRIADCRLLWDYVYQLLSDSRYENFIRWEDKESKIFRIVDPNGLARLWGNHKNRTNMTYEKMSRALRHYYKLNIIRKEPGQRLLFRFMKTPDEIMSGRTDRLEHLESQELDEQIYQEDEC

HSF1, sequence (Q00613 whole entry): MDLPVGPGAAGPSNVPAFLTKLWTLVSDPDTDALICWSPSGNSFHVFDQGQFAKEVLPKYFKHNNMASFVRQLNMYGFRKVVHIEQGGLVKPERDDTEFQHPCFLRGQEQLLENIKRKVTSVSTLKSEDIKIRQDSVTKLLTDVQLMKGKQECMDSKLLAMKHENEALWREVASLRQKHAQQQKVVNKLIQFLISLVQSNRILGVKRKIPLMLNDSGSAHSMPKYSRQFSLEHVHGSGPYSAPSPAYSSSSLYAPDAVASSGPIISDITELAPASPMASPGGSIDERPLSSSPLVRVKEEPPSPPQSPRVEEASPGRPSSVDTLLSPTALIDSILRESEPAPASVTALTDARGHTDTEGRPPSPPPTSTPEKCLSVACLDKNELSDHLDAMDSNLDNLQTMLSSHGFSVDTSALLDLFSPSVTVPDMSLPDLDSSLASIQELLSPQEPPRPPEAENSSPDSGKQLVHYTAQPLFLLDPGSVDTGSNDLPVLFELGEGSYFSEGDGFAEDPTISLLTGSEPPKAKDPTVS
CRX, sequence (O43186 whole entry): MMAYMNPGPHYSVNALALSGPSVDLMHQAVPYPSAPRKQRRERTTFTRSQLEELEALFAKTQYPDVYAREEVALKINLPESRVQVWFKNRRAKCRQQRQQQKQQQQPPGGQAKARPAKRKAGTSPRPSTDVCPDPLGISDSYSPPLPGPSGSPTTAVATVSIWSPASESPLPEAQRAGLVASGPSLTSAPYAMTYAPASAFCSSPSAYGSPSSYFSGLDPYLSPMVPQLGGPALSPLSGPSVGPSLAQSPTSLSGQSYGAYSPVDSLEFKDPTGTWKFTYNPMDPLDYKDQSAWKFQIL
ETV5, sequence (P41161 whole entry): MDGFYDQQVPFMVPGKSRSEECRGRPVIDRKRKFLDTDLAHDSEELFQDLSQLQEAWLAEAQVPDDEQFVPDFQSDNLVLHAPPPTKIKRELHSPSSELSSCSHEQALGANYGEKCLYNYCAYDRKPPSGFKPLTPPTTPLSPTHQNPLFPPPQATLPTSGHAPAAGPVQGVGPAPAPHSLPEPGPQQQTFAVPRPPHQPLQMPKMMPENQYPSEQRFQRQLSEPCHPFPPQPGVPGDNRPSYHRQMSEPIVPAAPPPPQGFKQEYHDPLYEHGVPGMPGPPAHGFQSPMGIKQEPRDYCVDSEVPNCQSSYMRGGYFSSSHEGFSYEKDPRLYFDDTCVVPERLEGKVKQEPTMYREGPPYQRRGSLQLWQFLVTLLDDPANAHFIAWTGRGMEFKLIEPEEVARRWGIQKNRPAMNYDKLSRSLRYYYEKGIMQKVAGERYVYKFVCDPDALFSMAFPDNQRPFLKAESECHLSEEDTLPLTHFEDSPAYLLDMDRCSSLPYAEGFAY

For TCGACA, the binding signal with FEV was 1.3 fold enrichment (6-mer frequency, TF over GST control); in the assay with ETV5 it was 1.32 fold enrichment (6-mer frequency, TF over GST control); in the assay with HSF1, 1.38 fold enrichment (6-mer frequency, TF over GST control); with SPIC it was 1.28 fold enrichment (6-mer frequency, TF over GST control); with ELF4, 1.43 fold enrichment (6-mer frequency, TF over GST control); in the assay with ELK4, 1.42 fold enrichment (6-mer frequency, TF over GST control). The binding signal in the assay with ETV2 was 1.19 fold enrichment (6-mer frequency, TF over GST control); with ELF3, 1.23 fold enrichment (6-mer frequency, TF over GST control); with CRX it was 1.19 fold enrichment (6-mer frequency, TF over GST control); with ETV1, 1.4 fold enrichment (6-mer frequency, TF over GST control); in the assay with ERF, 1.35 fold enrichment (6-mer frequency, TF over GST control); in the assay with ETV3L, 1.3 fold enrichment (6-mer frequency, TF over GST control). For the same sequence, the binding signal in the assay with ETS2 is 1.31 fold enrichment (6-mer frequency, TF over GST control); with SPDEF it was 1.23 fold enrichment (6-mer frequency, TF over GST control); in the assay with ETV7, 1.39 fold enrichment (6-mer frequency, TF over GST control); with ELF5 it was 1.27 fold enrichment (6-mer frequency, TF over GST control); in the assay with ETV3, 1.4 fold enrichment (6-mer frequency, TF over GST control); with ETV6, 1.42 fold enrichment (6-mer frequency, TF over GST control).
